Measurements taken from PubChem BioAssay (EPA / NIEHS).
Calls of active or inactive are those of the source. How the source made its calls: active means hit-call score of the fitted dose curve at least 0.9, where 1 is the maximum; inactive means score below 0.9.

Assays:
Conditions in all cases: mRNA level, 48 h; actives raise or lower the signal
[1] = read-out: ABC Transporter (ABCB11), ABCB11 (gene 8647); assay: LTEA_HepaRG_ABCB11: Life Technologies and Expression Analysis (LTEA) Assay for ABC Transporter (ABCB11) using HepaRG (AID 2283463)
How it was run: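 Differentiated human HepaRG cells in serum-free induction medium, dosed in duplicate for 48 h. Eight-point half-log series from 100 uM in 0.5% DMSO; ABCB11 mRNA by qRT-PCR, normalized to ACTB, GAPDH, POLR2A, fitted bidirectionally versus DMSO.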

[2] = read-out: ABC Transporter (ABCC2), ABCC2 (gene 1244); assay: LTEA_HepaRG_ABCC2: Life Technologies and Expression Analysis (LTEA) Assay for ABC Transporter (ABCC2) using HepaRG (AID 2283464)
How it was run: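 HepaRG, 48 h post-plating; serum-free induction medium; cpd 8-pt, 100 uM top, half-log, 0.5% DMSO, duplicate, 48 h. Readout: ABCC2 mRNA by qRT-PCR, norm. ACTB/GAPDH/POLR2A. Bidirectional fit vs DMSO baseline.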

[3] = read-out: Broad substrate specificity ATP-binding cassette transporter ABCG2 (Homo sapiens) (UniProt Q9UNQ0); assay: LTEA_HepaRG_ABCG2: Life Technologies and Expression Analysis (LTEA) Assay for ABC Transporter (ABCG2) using HepaRG (AID 2283465)
How it was run: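 Differentiated HepaRG cells were exposed for 48 h in serum-free induction medium to 8 half-log concentrations, top 100 uM, in 0.5% DMSO. ABCG2 mRNA was measured by qRT-PCR, normalized to ACTB, GAPDH and POLR2A, with bidirectional fitting versus DMSO.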

[4] = read-out: ATP-citrate lyase (ACLY), ACLY (gene 47); assay: LTEA_HepaRG_ACLY: Life Technologies and Expression Analysis (LTEA) Assay for ATP-citrate lyase (ACLY) using HepaRG (AID 2283466)
How it was run: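 Differentiated HepaRG cells exposed 48 h in serum-free induction medium to eight half-log concentrations up to 100 uM in 0.5% DMSO, duplicates. Transcript measured by Fluidigm TaqMan qRT-PCR, normalized to ACTB, GAPDH, POLR2A; bidirectional fit versus DMSO.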

[5] = read-out: Peroxisomal acyl-coenzyme A oxidase 1 (ACOX1) gene, ACOX1 (gene 51); assay: LTEA_HepaRG_ACOX1: Life Technologies and Expression Analysis (LTEA) Assay for Peroxisomal acyl-coenzyme A oxidase 1 (ACOX1) gene using HepaRG (AID 2283467)
How it was run: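 HepaRG cells, plated 48 h then switched to serum-free induction medium, were exposed in duplicate for 48 h to 8-point half-log concentrations up to 100 uM in 0.5% DMSO. ACOX1 mRNA was measured by qRT-PCR, normalized to ACTB/GAPDH/POLR2A, and fitted bidirectionally versus DMSO.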

[6] = read-out: Bcl-2 (BAD) gene, BAD (gene 572); assay: LTEA_HepaRG_BAD: Life Technologies and Expression Analysis (LTEA) Assay for Bcl-2 (BAD) gene using HepaRG (AID 2283469)
How it was run: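 Differentiated HepaRG cells were exposed in duplicate in 0.5% DMSO for 48 h to eight-point half-log concentrations up to 100 uM. BAD mRNA was measured by Fluidigm TaqMan qRT-PCR, normalized to ACTB, GAPDH and POLR2A, and fitted bidirectionally against DMSO.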

[7] = read-out: Bcl-2 (BAX) gene, BAX (gene 581); assay: LTEA_HepaRG_BAX: Life Technologies and Expression Analysis (LTEA) Assay for Bcl-2 (BAX) gene using HepaRG (AID 2283470)
How it was run: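 Concentration-response endpoint fitted in both directions relative to 0.5% DMSO vehicle. Human HepaRG cultures receive test chemicals for 48 h at up to 100 uM; BAX mRNA is quantified by qRT-PCR against housekeeping genes.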

[8] = read-out: adenosine kinase (ADK) gene, ADK (gene 132); assay: LTEA_HepaRG_ADK: Life Technologies and Expression Analysis (LTEA) Assay for adenosine kinase (ADK) gene using HepaRG (AID 2283471)
How it was run: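 ADK expression quantified by qRT-PCR, normalised to three housekeeping genes, after 48 h exposure of HepaRG cells to eight concentrations (top 100 uM, half-log steps, duplicate, 0.5% DMSO). Up- or down-regulation fitted relative to vehicle.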

[9] = read-out: Alpha-fetoprotein (AFP) gene, AFP (gene 174); assay: LTEA_HepaRG_AFP: Life Technologies and Expression Analysis (LTEA) Assay for Alpha-fetoprotein (AFP) gene using HepaRG (AID 2283472)
How it was run: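 After a 48 h plating period, cells are moved to serum-free induction medium and dosed in duplicate (100 uM maximum, half-log dilutions, 0.5% DMSO) for another 48 h. Total RNA goes to TaqMan qRT-PCR; AFP signal is housekeeping-normalized.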

[10] = read-out: BCL2L11 (gene 10018); assay: LTEA_HepaRG_BCL2L11: Life Technologies and Expression Analysis (LTEA) Assay for Bcl-2 (BCL2L11) gene using HepaRG (AID 2283473)
How it was run: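 Read-out is BCL2L11 transcript level by qRT-PCR, normalized to three housekeeping genes and fitted bidirectionally against 0.5% DMSO vehicle. HepaRG cells received chemicals for 48 h in serum-free induction medium, 100 uM down in half-log dilutions.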

[11] = read-out: Apolipoprotein A-V (APOA5) gene, APOA5 (gene 116519); assay: LTEA_HepaRG_APOA5: Life Technologies and Expression Analysis (LTEA) Assay for Apolipoprotein A-V (APOA5) gene using HepaRG (AID 2283474)
How it was run: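 Readout is APOA5 transcript level by qRT-PCR on Fluidigm dynamic arrays, normalized to three housekeeping genes. HepaRG cultures received chemicals for 48 h at up to 100 uM (half-log steps, 0.5% DMSO), with gain or loss scored relative to DMSO.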

[12] = read-out: Bcl-2 (BID) gene, BID (gene 637); assay: LTEA_HepaRG_BID: Life Technologies and Expression Analysis (LTEA) Assay for Bcl-2 (BID) gene using HepaRG (AID 2283476)
How it was run: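 Gain or loss of BID expression is fitted relative to 0.5% DMSO vehicle. Human HepaRG liver cells received a 48 h chemical exposure over an eight-point concentration range.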

[13] = read-out: Caspase-3 (Homo sapiens) (UniProt P42574); assay: LTEA_HepaRG_CASP3: Life Technologies and Expression Analysis (LTEA) Assay for cysteine-aspartic acid protease (CASP3) using HepaRG (AID 2283477)
How it was run: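 Read-out is CASP3 mRNA level by TaqMan qRT-PCR in human HepaRG cells after 48 h chemical exposure. Eight half-log concentrations topping at 100 uM were tested in 0.5% DMSO; gain or loss was fitted relative to DMSO.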

[14] = read-out: Cytochrome P450 (CYP24A1), CYP24A1 (gene 1591); assay: LTEA_HepaRG_CYP24A1: Life Technologies and Expression Analysis (LTEA) Assay for Cytochrome P450 (CYP24A1) using HepaRG (AID 2283478)
How it was run: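 HepaRG, 48 h chemical exposure, 8-pt half-log CRC from 100 uM, 0.5% DMSO vehicle, duplicates. Endpoint: CYP24A1 mRNA by Fluidigm TaqMan qRT-PCR, normalized ACTB/GAPDH/POLR2A; gain/loss fit vs DMSO.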

[15] = read-out: Cytochrome P450 (CYP1A2), CYP1A2 (gene 1544); assay: LTEA_HepaRG_CYP1A2: Life Technologies and Expression Analysis (LTEA) Assay for Cytochrome P450 (CYP1A2) using HepaRG (AID 2283479)
How it was run: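 CYP1A2 transcript induction or loss, quantified by Fluidigm qRT-PCR against three housekeeping genes, was fitted bidirectionally against 0.5% DMSO controls. Human HepaRG cells received eight half-log concentrations from 100 uM over 48 h.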

[16] = read-out: cysteine-aspartic acid protease (CASP8), CASP8 (gene 841); assay: LTEA_HepaRG_CASP8: Life Technologies and Expression Analysis (LTEA) Assay for cysteine-aspartic acid protease (CASP8) using HepaRG (AID 2283480)
How it was run: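 Differentiated HepaRG cells in serum-free induction medium, 48 h exposure, eight-point half-log series from 100 uM in 0.5% DMSO, duplicates. CASP8 mRNA by qRT-PCR, normalized to ACTB, GAPDH, POLR2A; bidirectional fit versus DMSO.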

[17] = read-out: Cytochrome P450 (CYP2B6), CYP2B6 (gene 1555); assay: LTEA_HepaRG_CYP2B6: Life Technologies and Expression Analysis (LTEA) Assay for Cytochrome P450 (CYP2B6) using HepaRG (AID 2283481)
How it was run: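 HepaRG cells plated 48 h, switched to serum-free induction medium, then dosed 48 h (8 points, half-log from 100 uM, 0.5% DMSO). RNA isolated; CYP2B6 expression measured by qRT-PCR; gain or loss fitted relative to DMSO.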

[18] = read-out: Cytochrome P450 2C19 (Homo sapiens) (UniProt P33261); assay: LTEA_HepaRG_CYP2C19: Life Technologies and Expression Analysis (LTEA) Assay for CYP2C19 using HepaRG (AID 2283482)
How it was run: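 Transcript levels of CYP2C19 were quantified by qRT-PCR after HepaRG cells were treated for 48 hours with test chemicals up to 100 uM (eight half-log concentrations, 0.5% DMSO vehicle). Gain or loss of signal was fitted relative to DMSO.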

[19] = read-out: Apoptosis regulator Bcl-2 (Homo sapiens) (UniProt P10415); assay: LTEA_HepaRG_BCL2: Life Technologies and Expression Analysis (LTEA) Assay for Bcl-2 gene using HepaRG (AID 2283475)
How it was run: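 Expression change of BCL2 mRNA in HepaRG after 48 h dosing, quantified by TaqMan qRT-PCR against three endogenous controls. Concentration-response used eight points up to 100 uM, vehicle 0.5% DMSO.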

Measured: AC50

Chain of Cytochrome P450 2C19 (Homo sapiens) (P33261 whole entry, looked up): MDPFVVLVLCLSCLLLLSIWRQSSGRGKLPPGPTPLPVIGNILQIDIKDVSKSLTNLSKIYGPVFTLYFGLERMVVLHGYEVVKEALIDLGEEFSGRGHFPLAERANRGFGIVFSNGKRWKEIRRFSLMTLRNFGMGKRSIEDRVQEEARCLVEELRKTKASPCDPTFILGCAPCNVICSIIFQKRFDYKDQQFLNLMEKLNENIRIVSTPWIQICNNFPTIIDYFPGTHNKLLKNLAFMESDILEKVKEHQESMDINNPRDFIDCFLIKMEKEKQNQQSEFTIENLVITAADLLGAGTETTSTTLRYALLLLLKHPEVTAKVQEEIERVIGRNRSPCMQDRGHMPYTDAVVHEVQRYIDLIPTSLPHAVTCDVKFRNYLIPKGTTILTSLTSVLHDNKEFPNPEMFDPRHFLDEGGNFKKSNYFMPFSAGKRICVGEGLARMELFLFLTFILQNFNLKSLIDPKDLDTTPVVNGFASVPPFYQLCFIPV
Chain of Caspase-3 (Homo sapiens) (P42574 whole entry, looked up): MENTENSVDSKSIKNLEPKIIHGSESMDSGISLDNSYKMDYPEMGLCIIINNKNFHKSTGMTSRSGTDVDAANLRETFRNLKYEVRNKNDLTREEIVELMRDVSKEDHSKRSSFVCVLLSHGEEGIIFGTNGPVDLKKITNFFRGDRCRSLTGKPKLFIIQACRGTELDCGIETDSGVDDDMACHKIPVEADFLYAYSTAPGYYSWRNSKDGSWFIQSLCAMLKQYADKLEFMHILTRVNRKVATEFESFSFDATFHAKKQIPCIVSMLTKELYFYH
Chain of Broad substrate specificity ATP-binding cassette transporter ABCG2 (Homo sapiens) (Q9UNQ0 whole entry, looked up): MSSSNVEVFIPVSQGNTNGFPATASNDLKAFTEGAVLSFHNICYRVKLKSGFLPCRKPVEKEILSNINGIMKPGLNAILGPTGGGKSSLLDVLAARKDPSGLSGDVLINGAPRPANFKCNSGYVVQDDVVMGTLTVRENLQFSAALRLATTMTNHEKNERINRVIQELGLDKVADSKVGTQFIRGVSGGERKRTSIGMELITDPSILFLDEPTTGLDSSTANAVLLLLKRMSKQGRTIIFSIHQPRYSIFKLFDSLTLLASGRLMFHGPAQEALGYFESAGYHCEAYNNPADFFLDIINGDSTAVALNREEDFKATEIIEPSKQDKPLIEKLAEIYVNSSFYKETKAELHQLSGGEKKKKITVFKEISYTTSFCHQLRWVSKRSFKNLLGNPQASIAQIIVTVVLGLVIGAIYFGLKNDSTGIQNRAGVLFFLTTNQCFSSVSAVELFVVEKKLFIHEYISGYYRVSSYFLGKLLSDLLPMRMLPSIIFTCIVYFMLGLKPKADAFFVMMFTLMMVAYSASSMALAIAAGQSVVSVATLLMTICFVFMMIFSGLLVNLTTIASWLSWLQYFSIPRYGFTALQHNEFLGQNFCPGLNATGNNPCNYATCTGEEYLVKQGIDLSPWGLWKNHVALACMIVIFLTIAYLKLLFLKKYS
Chain of Apoptosis regulator Bcl-2 (Homo sapiens) (P10415 whole entry, looked up): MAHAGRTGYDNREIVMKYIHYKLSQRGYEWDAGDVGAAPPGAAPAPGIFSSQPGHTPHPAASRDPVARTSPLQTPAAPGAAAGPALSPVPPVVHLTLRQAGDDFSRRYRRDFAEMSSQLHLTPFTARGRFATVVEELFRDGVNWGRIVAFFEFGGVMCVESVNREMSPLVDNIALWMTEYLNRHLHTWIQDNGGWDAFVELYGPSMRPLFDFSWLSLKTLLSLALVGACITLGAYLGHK

CC(C)CCO
not listed: [19]
inactive: all other assays above

CC/C(=C\C(=N/O)C(N)=O)C(C)[N+](=O)[O-] (centres undefined)
active: [15] 26.5 µM
not listed: [7] | [19]
inactive: all other assays above

CC1=CC(=O)CC(C)(C)C1
not listed: [19]
inactive: all other assays above

O=C(O)CC(O)C(=O)O (centres undefined)
not listed: [7]
inactive: all other assays above

COC(=O)c1ccccc1O
not listed: [10]
inactive: all other assays above

CCCCCCCCCCCCCCCO
not listed: [7]
inactive: all other assays above

CCOCCO
not listed: [7]
inactive: all other assays above

C1N2CN3CN1CN(C2)C3
active: [15] 68.7 µM
not listed: [7] | [19]
inactive: all other assays above

COC(=O)c1c(Cl)c(Cl)c(C(=O)OC)c(Cl)c1Cl
not listed: [19]
inactive: all other assays above

CCOCCOCCOCCO
not listed: [7] | [19]
inactive: all other assays above

O=c1[nH]c2ccc(S(=O)CCN3CCC(Cc4ccc(F)cc4)CC3)cc2o1 (centres undefined)
active: [2] 50 µM | [3] 50 µM | [9] 61.1 µM | [17] 82.3 µM
not listed: [11] | [18] | [19]
inactive: all other assays above

C=CCCCCCCCCC(=O)O
active: [8] 0.00684 µM | [15] 50 µM
not listed: [7] | [19]
inactive: all other assays above

O=C(O)c1cc(N=Nc2ccc(S(=O)(=O)Nc3ccccn3)cc2)ccc1O
active: [15] 75.7 µM
not listed: [7] | [19]
inactive: all other assays above

CCc1cc(SCc2sc(-c3ccc(C(F)(F)F)cc3)nc2CN2CCN(c3ccc(OC)cc3)CC2)ccc1OCC(=O)O
active: [1] 8.6 µM | [2] 93.3 µM | [3] 7.49 µM | [4] 93.4 µM | [5] 92.7 µM | [6] 87 µM | [8] 90.9 µM | [9] 7.69 µM | [10] 89.4 µM | [12] 0.206 µM | [16] 15.8 µM | [17] 7.48 µM | [18] 7.52 µM
inactive: [11] | [13] | [14] | [15]
